Measurements taken from PubChem BioAssay (NCATS).
Records with an inconclusive call do not appear. Where a call stands in place of a potency, no number is given. A number with no mark means an inactive call. Calls of active or inactive are those of the source. The call rests on the fitted dose curve; in most records, active means well fitted curve in the direction sought with a large enough effect; inconclusive means small, poorly fitted or top-dose-only effect, or another doubt; inactive means no such curve, though single readings can be large; an effect the other way counts as inactive or inconclusive.

How the values were obtained:
[1] = target: Rap guanine nucleotide exchange factor 3 (Homo sapiens) (UniProt O95398); assay: Confirmatory qHTS for agonist of cAMP-regulated guanine nucleotide exchange factor 3 (EPAC1) (AID 1645881);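 further: EPAC1 catalysed release of BODIPY-GDP from Rap1B seen as fluorescence loss; nearly all actives have a fitted effect of over 75% in size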
[2] = target: Rap guanine nucleotide exchange factor 4 (Homo sapiens) (UniProt Q8WZA2); assay: Confirmatory qHTS for agonist of cAMP-regulated guanine nucleotide exchange factor 4 (EPAC2) (AID 1645884);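 further: nucleotide exchange releases bodipy-GDP from Rap1 and this lowers its fluorescence; nearly all actives have a fitted effect of over 65% in size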
[3] = target: Rap guanine nucleotide exchange factor 4 (Homo sapiens) (UniProt Q8WZA2); assay: Confirmatory qHTS for antagonist of cAMP-regulated guanine nucleotide exchange factor 4 (EPAC2) (AID 1645885); further: nearly all actives have a fitted effect of over 25% in size; further: potency means the concentration at half of the fitted maximal effect
[4] = target: Rap guanine nucleotide exchange factor 3 (Homo sapiens) (UniProt O95398); assay: Counterscreen qHTS for antagonist of cAMP-regulated guanine nucleotide exchange factor 3 (EPAC1) (AID 1645888);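 further: fluorescence loss as bound BODIPY-GDP is released from Rap1B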
Method in brief: (§1)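 Rap1B–BODIPY-GDP (250 nM) with 50 uM GDP; compounds pin-transferred to 9.74 nM–152 uM final (activator) or from 7.32 nM upwards (inhibitor). Fluorescence Ex/Em 480/540 nm read at 5 and 30 min, then after adding cAMP or buffer, at room temperature.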

[5] = target: Rap guanine nucleotide exchange factor 3 (Homo sapiens) (UniProt O95398); assay: Counterscreen qHTS for agonist of cAMP-regulated guanine nucleotide exchange factor 3 (EPAC1) (AID 1645889); further: nearly all actives have a fitted effect of over 40% in size
Method in brief: as §1

Chain of Rap guanine nucleotide exchange factor 4 (Homo sapiens) (Q8WZA2 whole entry, looked up): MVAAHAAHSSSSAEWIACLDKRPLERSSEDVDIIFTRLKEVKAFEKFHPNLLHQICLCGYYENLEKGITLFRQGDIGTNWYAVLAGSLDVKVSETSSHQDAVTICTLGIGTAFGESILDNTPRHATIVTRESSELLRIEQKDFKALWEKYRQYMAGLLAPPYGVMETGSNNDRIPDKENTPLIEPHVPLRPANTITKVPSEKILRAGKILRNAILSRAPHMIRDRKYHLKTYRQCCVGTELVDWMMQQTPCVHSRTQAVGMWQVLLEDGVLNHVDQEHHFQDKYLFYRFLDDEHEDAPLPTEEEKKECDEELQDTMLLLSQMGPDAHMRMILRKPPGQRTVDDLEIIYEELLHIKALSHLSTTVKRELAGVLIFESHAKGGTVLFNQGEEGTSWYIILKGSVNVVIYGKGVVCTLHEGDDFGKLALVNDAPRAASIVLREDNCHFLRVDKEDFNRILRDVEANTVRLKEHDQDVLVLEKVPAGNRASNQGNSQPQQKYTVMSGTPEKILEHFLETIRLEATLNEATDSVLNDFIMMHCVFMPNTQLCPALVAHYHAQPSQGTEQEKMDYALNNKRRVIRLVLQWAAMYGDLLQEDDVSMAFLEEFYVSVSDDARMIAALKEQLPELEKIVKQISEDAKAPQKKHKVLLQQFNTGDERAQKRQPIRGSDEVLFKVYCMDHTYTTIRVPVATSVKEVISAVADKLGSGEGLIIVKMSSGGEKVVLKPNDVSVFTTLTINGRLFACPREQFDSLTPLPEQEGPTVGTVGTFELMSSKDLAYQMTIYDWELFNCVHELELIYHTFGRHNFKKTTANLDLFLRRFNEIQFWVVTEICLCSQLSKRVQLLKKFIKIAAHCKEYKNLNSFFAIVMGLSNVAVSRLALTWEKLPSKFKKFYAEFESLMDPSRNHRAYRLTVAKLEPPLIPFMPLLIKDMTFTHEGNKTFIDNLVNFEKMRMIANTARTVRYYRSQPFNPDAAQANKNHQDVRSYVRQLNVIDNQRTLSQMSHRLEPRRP
Chain of Rap guanine nucleotide exchange factor 3 (Homo sapiens) (O95398 whole entry, looked up): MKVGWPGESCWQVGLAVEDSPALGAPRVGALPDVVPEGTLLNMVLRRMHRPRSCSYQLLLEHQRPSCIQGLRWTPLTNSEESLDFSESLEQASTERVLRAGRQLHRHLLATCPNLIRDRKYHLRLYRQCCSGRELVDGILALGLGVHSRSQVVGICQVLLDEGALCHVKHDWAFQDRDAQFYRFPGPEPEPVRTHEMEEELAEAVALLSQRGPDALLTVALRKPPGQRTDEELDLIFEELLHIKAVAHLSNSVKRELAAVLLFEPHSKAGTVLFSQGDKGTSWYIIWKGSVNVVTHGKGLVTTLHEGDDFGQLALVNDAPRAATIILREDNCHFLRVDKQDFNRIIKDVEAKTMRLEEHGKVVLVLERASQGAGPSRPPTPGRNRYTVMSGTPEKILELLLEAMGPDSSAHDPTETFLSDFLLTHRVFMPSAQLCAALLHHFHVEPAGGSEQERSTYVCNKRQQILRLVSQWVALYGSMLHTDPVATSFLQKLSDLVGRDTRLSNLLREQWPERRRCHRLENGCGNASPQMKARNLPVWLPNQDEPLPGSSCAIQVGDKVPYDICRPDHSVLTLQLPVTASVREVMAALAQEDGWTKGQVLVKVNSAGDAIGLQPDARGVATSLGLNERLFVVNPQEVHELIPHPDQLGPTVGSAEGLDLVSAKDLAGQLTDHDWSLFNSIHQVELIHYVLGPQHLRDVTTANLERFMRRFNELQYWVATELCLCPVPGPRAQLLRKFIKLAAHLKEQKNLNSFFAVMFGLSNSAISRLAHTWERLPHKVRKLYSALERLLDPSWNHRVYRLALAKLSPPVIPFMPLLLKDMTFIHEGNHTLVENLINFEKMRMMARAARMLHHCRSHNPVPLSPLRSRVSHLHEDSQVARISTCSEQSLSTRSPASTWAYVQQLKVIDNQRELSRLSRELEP

Row | Compound | Potency [1] | activation [2] | Potency [3] | activity change, negative = inhibition [4] | activation [5] | Potency [2] | Potency [4] | Potency [5] | outcome [3]
1 | O=C(/C=C/c1ccco1)NC(=S)Nc1cccc(-c2nc3ccccc3o2)c1 | inactive | -2.07% [at 17.1 µM, percent relative to cAMP agonist control] | inactive | -12.8% [at 30.8 µM] | 10.2% [at 30.8 µM] | – | – | – | –
2 | Cn1c(SCC(=O)Nc2ccc(C(=O)O)cc2)nc2scc(-c3ccccc3Cl)c2c1=O | inactive | – | 42.6 µM (active) | – | – | inactive | inactive | inactive | –
3 | CC(C)C[C@H]1CNC(=O)C(=O)N1C[C@@H]1CCCN1C[C@H](Cc1ccc(O)cc1)N1C[C@H](Cc2ccccc2)N(CC2CCCCC2)C(=O)C1=O | inactive | – | 47.8 µM (active) | – | – | inactive | inactive | inactive | –
4 | Cc1ccc(C)c(N2CCN(C(=O)c3cccn4c(=O)c5ccccc5nc34)CC2)c1 | inactive | – | inactive | – | – | inactive | inactive | inactive | –
5 | O=C(CSc1ccc(-c2ccco2)nn1)c1ccc(F)cc1 | inactive | – | inactive | – | – | inactive | inactive | inactive | –
6 | O=C(CCn1cnc2onc(-c3ccc(F)cc3)c2c1=O)Nc1ccc(F)c(Cl)c1 | inactive | – | inactive | – | – | inactive | inactive | inactive | –
7 | Cc1ccccc1OCC(=O)Nc1ccccc1N1CCC(C)CC1 | inactive | – | 42.6 µM (active) | – | – | inactive | inactive | inactive | –
8 | O=C(COC(=O)c1ccc([N+](=O)[O-])s1)NCc1ccccc1 | inactive | – | inactive | – | – | inactive | inactive | inactive | –
9 | Cc1cc(C)c(C)c(S(=O)(=O)N2CCCCC2C(=O)O)c1C (stereo not given) | inactive | 4.7% [at 17.1 µM, percent relative to cAMP agonist control] | inactive | 8.45% [at 30.8 µM] | -1.83% [at 30.8 µM] | – | – | – | –
10 | CCOC(=O)C1Nc2ccc(C(F)(F)F)cc2C2C=CCC12 (stereo not given) | inactive | 1.4% [at 17.1 µM, percent relative to cAMP agonist control] | inactive | -11.7% [at 30.8 µM] | 11.6% [at 30.8 µM] | – | – | – | –
11 | CCc1ccc(C=C2SC(=S)N(CCCC(=O)Nc3ccc(C(=O)O)cc3)C2=O)cc1 | inactive | – | inactive | – | – | inactive | inactive | inactive | –
12 | Cc1nn(-c2ccc(F)cc2)c(-n2cccc2)c1C(=O)N1CCN(c2ccc(F)cc2)CC1 | inactive | – | – | – | – | inactive | inactive | inactive | inactive [at 12.7 µM]
13 | Cc1ccc(F)c(S(=O)(=O)NC(=O)C2(C)CCN2C(=O)C2(c3ccc(Cl)cc3)CCC2)c1 (stereo not given) | inactive | – | inactive | – | – | inactive | inactive | inactive | –
14 | CCCCOc1cccc(C2C(C(=O)c3ccc(C)o3)=C(O)C(=O)N2c2nnc(C)s2)c1 (stereo not given) | inactive | – | inactive | – | – | inactive | inactive | inactive | –
15 | CCC(C)[C@H]1COCCS(=O)(=O)N1Cc1ccc(Cl)cc1Cl (stereo not given in full) | inactive | – | inactive | – | – | inactive | inactive | inactive | –
16 | Fc1cccc(Cc2c(-c3ccc(Cl)cc3)nc3ccc(Cl)cn23)c1 | inactive | 7.12% [at 17.1 µM, percent relative to cAMP agonist control] | inactive | -4.02% [at 30.8 µM] | 23% [at 30.8 µM] | – | – | – | –
17 | CCN=C1S/C(=C\c2ccc(-c3cccc(C(=O)O)c3)o2)C(=O)N1CC | inactive | – | inactive | – | – | inactive | inactive | inactive | –
18 | Cc1ccc(NC(=O)C2(C)CCN2CCc2ccccc2)cc1 (stereo not given) | inactive | -1.02% [at 17.1 µM, percent relative to cAMP agonist control] | inactive | 1.14% [at 30.8 µM] | 6.12% [at 30.8 µM] | – | – | – | –
19 | O=C(C1CC1)N1CCCC(c2ccc(Cl)cc2)=N1 | inactive | -19.8% [at 17.1 µM, percent relative to cAMP agonist control] | inactive | -19% [at 30.8 µM] | -0.772% [at 30.8 µM] | – | – | – | –
20 | COC1=CC(=O)C(C2CC(=O)c3c(O)cc(O)cc3O2)=CC1=O (stereo not given) | inactive | 9.22% [at 17.1 µM, percent relative to cAMP agonist control] | inactive | -16% [at 30.8 µM] | 4.79% [at 30.8 µM] | – | – | – | –
21 | CC1=Nc2ccccc2N=C(NC(=O)/C=C/C(=O)O)C1c1ccccc1 (stereo not given) | inactive | – | 0.0675 µM (active) | – | – | inactive | inactive | inactive | –
22 | CCc1ccc(N=Nc2ccc(O)c3[nH]cnc23)cc1 | inactive | – | inactive | – | – | inactive | inactive | inactive | –

Row | Compound | Potency [1] | activation [2] | Potency [3] | activity change, negative = inhibition [4] | activation [5] | Potency [2] | Potency [4] | Potency [5] | outcome [3]
23 | Cc1ccc(C)c(CSC2=NC(C)(C)Nc3ccccc32)c1 | inactive | – | – | – | – | inactive | inactive | inactive | inactive [at 12.7 µM]
24 | N#Cc1c(NC(=O)C2CC=CCC2C(=O)O)sc2c1CCCCCC2 (stereo not given) | inactive | -2.41% [at 17.1 µM, percent relative to cAMP agonist control] | inactive | -15.2% [at 30.8 µM] | 6.58% [at 30.8 µM] | – | – | – | –
25 | COc1ccc(S(=O)(=O)Nc2ccccc2SC)cc1C | inactive | – | 10.7 µM (active) | – | – | inactive | inactive | inactive | –
26 | Cc1ccc(-c2csc(/C(C#N)=C(\O)CCl)n2)cc1 | inactive | -6.35% [at 17.1 µM, percent relative to cAMP agonist control] | inactive | -2.33% [at 30.8 µM] | 14.1% [at 30.8 µM] | – | – | – | –
27 | CS(=O)(=O)c1ccc(C(=O)OCc2nnc(-c3ccccc3)o2)cc1[N+](=O)[O-] | inactive | – | inactive | – | – | inactive | inactive | inactive | –
28 | COCC(=O)Oc1c(Sc2ccccc2[N+](=O)[O-])c(C)nn1C(C)(C)C | inactive | – | inactive | – | – | inactive | inactive | inactive | –
29 | O=c1[nH]c(C2CCN(S(=O)(=O)c3ccccc3F)CC2)nc2c1nnn2Cc1ccc(F)cc1 | inactive | – | inactive | – | – | inactive | inactive | inactive | –
30 | COc1ccc(C(C#N)N2CCC(c3ccccc3)=N2)cc1 (stereo not given) | inactive | – | 7.57 µM (active) | – | – | inactive | inactive | inactive | –
31 | COc1ccc(Nc2nnc(-c3ccc(O)cc3)c3ccccc23)cc1 | inactive | 5.03% [at 17.1 µM, percent relative to cAMP agonist control] | inactive | -17.5% [at 30.8 µM] | 26.4% [at 30.8 µM] | – | – | – | –
32 | O=C(O)CCc1ccc(-c2ccc(Br)cc2)n1-c1ccc(O)cc1 | inactive | – | 42.6 µM (active) | – | – | inactive | inactive | inactive | –
33 | CCCCN(C(=O)Cn1ncc(Cl)c(Cl)c1=O)c1c(N)n(CC(C)C)c(=O)[nH]c1=O | inactive | 3.26% [at 17.1 µM, percent relative to cAMP agonist control] | inactive | -8.9% [at 30.8 µM] | 16.5% [at 30.8 µM] | – | – | – | –
34 | C=CCn1c(C)cc(C2=NNC(=Nc3ccc(C)cc3)SC2)c1C | inactive | – | inactive | – | – | inactive | inactive | inactive | –
35 | CCCCOc1c(Br)cc(/C=N/O)cc1OCC | inactive | 6.54% [at 17.1 µM, percent relative to cAMP agonist control] | inactive | -12% [at 30.8 µM] | 5.43% [at 30.8 µM] | – | – | – | –
36 | CCc1c(O)cc(=O)n(-c2ccccc2)c1-c1ccccc1 | inactive | – | 84.9 µM (active) | – | – | inactive | inactive | inactive | –
37 | COC(=O)c1ccc2nc(-c3ccco3)c(Cc3ccc(OC)cc3C)n2c1 | inactive | – | inactive | – | – | inactive | inactive | inactive | –
38 | O=C1CC(c2ccccc2)=NN1c1nc(-c2ccccc2)cs1 | inactive | – | inactive | – | – | inactive | inactive | inactive | –
39 | COc1ccccc1C1CC(=O)Oc2cc(C)c(Cl)cc21 (stereo not given) | inactive | – | 9.53 µM (active) | – | – | inactive | inactive | inactive | –
40 | O=C(CSc1nc(-c2cccs2)nc2cc(=O)[nH]n12)Nc1cccc(C(F)(F)F)c1 | inactive | – | – | – | – | inactive | inactive | inactive | inactive [at 12.7 µM]
41 | COc1cc(/C=C2/SC(=S)N(CC(=O)O)C2=O)ccc1OC(=O)c1cccs1 | inactive | – | inactive | – | – | inactive | inactive | inactive | –
42 | O=C(Nc1cc(C(F)(F)F)ccc1Cl)c1nc2ccccc2nc1N1CCCCC1 | inactive | – | – | – | – | inactive | inactive | inactive | inactive [at 12.7 µM]
43 | CCCCN1C(=O)C(NC(=O)c2ccc(C(C)(C)C)cc2)(C(F)(F)F)C(C(=O)OC)=C1C (stereo not given) | inactive | – | inactive | – | – | inactive | inactive | inactive | –
44 | CC(=O)Nc1ccc(S(=O)(=O)/N=C2/NC(=O)/C(=C\c3ccco3)S2)cc1 | inactive | – | 84.9 µM (active) | – | – | inactive | inactive | inactive | –
